Assay results from PubChem BioAssay.
Values without a mark were called inactive. No rule for the calls is given here.

Biological target: Pantothenate synthetase (Mycobacterium tuberculosis (strain ATCC 25618 / H37Rv)) (UniProt P9WIL5)
Assay: Recombinant Mtb pantothenate synthetase (PanC) inhibitors, coupled enzyme, confirmatory (AID 375);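 also: 0% = full reaction with vehicle and 100% = no enzyme background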
Conditions: coupled enzyme assay; at 10 µM, stronger effect = higher value

Chain of Pantothenate synthetase (Mycobacterium tuberculosis (strain ATCC 25618 / H37Rv)) (P9WIL5 whole entry, looked up): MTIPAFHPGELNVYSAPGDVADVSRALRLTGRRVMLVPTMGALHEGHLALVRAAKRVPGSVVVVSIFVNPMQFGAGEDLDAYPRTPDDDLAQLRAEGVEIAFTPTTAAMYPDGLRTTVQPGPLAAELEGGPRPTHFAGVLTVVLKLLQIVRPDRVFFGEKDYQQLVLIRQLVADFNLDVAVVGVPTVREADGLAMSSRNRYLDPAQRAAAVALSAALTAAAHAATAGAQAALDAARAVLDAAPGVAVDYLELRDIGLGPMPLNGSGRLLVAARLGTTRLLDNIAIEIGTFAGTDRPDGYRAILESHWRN

Structure (SMILES)	inhibition [%]
NC(=O)c1cccc2c1C(=O)N(C1CCCCC1)C2	0
CCOc1ccc2nc(NC(=O)CSc3nc4ccccc4c(=O)n3Cc3ccco3)sc2c1	0
O=C(CSc1nnc(CNC(=O)c2c(F)cccc2Cl)o1)c1ccccc1	0
Nc1cc(C(=O)O)ccc1Nc1ccc(F)c(F)c1	5
COCCOC(=O)c1c(C)nc(SCC(=O)Nc2ccc(OC)cc2)c(C#N)c1-c1ccco1	0
Cc1ccc(NC(=O)COc2nc(C)cs2)cc1	1
C=CCN(CC=C)C(=O)Nc1cc(Cl)ccc1OC	0
COc1ccc(C)cc1NC(=O)CN(Cc1nnc(-c2ccc(Cl)cc2)o1)C1CCCC1	0
Nn1c(SCC(=O)Nc2ccc3c(c2)OCCO3)nnc1C(F)(F)F	4
Cn1c(=O)c2[nH]c(NCC3CCCO3)nc2n(-c2ccccc2)c1=O (stereo not drawn)	0
CN1CCN2c3ccccc3Cc3ccccc3C2C1 (stereo not drawn)	0
O=c1c(-c2ccccc2)coc2c(CN3CCOCC3)c(O)ccc12	6
CN(C)S(=O)(=O)c1ccc(/C(O)=C2/C(=O)C(=O)N(CCN3CCCCC3)C2c2cccnc2)cc1 (stereo not drawn)	0
c1ccc(N2CCN(Cc3ccnc4ccccc34)CC2)cc1	2
CCc1cc2c(=O)n(C(C)C(=O)OC3CCCCC3)cnc2s1 (stereo not drawn)	0
COc1ccc(N2CCN(C(c3ccccc3)c3sc4nc(C)nn4c3O)CC2)cc1 (stereo not drawn)	0
O=c1c2nnn(Cc3ccccc3)c2ncn1-c1ccccc1	0
Clc1cccc(-c2nnc3sc(-c4ccccc4)nn23)c1	0
CCCN(CCC)c1nc2ccccc2n2c(C)nnc12	4
CCC(C)c1ccc(NC(=O)C2CC2)cc1 (stereo not drawn)	0
CC(=O)OC(C(=O)NCc1ccco1)c1cccnc1 (stereo not drawn)	0
CC1=C(/C=C/C(C)=C/C=C/C(C)=C/C(=O)O)C(C)(C)CCC1	0
COc1ccccc1NC(=O)Cc1noc(CSc2cc(C)c3ccccc3n2)n1	0
Clc1ccc(-n2nnnc2Sc2ncnc3sccc23)cc1	0

Structure (SMILES)	inhibition [%]
Cc1ccc(-c2nnc(N(C)C(=O)c3ccccn3)s2)cn1	0
CC(=O)NS(=O)(=O)c1ccc(N)cc1	2
CC(C)n1nnnc1SCC(=O)Nc1ccccc1N1CCOCC1	1
C/C(=C(\C#N)C(=O)NCCCN1CCOCC1)N(C)C	0
COc1ccc(C2/C(=C(/O)c3cnn(-c4ccccc4)c3C)C(=O)C(=O)N2CCN(C)C)cc1OC (stereo not drawn)	3
CCOC(=O)NC(=O)CSc1nnnn1-c1ccc(Cl)cc1	0
COCCNc1oc(-c2ccc(C)cc2)nc1C#N	0
CCOC(=O)C1CCCN(S(=O)(=O)c2cccs2)C1 (stereo not drawn)	6
COCCCNC(=O)C1CCCN(C(=O)Nc2ccc(OC)cc2)C1 (stereo not drawn)	2
NC(N)=NC(=O)c1nc(Cl)c(N)nc1N	0
O=C(COc1ccccc1)NCCSCc1ccco1	0
COC(=O)c1cc(=O)n(Cc2ccc3c(c2)OCO3)c(=Nc2ccccc2)s1	7
Cc1ccc(NC(=O)CN2CC(C)SC2=NC2CCCCC2)cc1 (stereo not drawn)	6
CCOC(=O)N1CCC(NC(=O)CCC(=O)N2CC(C)Oc3ccc(Cl)cc32)CC1 (stereo not drawn)	2
CC1Cc2ccccc2N1C(=O)CSc1nc2ccccc2n1CC(=O)N1CCOCC1 (stereo not drawn)	0
CC12CCC(C(=O)N3CCCCC3)(CC1=O)C2(C)C (stereo not drawn)	0
O=C1c2ccccc2C(Nc2ccc3c(c2)OCCO3)N1Cc1ccco1 (stereo not drawn)	0
CCCCNC(=O)CSc1nc2ccc(N3CCOCC3)cc2c(=O)n1CCc1ccccc1	15
CC(=O)Nc1ccccc1OCc1nnc(-c2cccs2)o1	0
CN(C)Cc1c(O)ccc2oc(Cc3ccccc3)cc12	8
O=C1NC(c2ccccc2)(C(F)(F)F)SC2=NCCCN12 (stereo not drawn)	0
Cc1c(C(=O)NC2CCCc3ccccc32)oc2ccc(S(=O)(=O)N3CCOCC3)cc12 (stereo not drawn)	6
CCOC(=O)C1CCCN(C(=O)c2cc3c(=O)n4cccc(C)c4nc3n2C)C1 (stereo not drawn)	0
O=C(Nn1cnnc1)C1Cc2ccccc2CN1S(=O)(=O)c1ccc(F)cc1 (stereo not drawn)	0
